Measurements reported in PubChem BioAssay (NCATS).
For some assays here: Results with a measured potency or affinity are listed apart. More than one record can exist for a structure, and the calls need not agree. The source made the active and inactive calls.

How the values were obtained:
[1] = Ebola virus entry assay, green fluorescence channel
[2] = Ebola virus entry assay, ratio channel readout
[3] = Ebola virus entry assay, blue channel fluorescence
[4] = Ebola virus entry assay, ratio channel
[5] = Ebola virus entry assay, reporter ratio channel; AC50: Channel type: primary unless noted; outcome: Channel type: primary unless noted
[6] = Ebola virus entry cell assay, ratio channel
[7] = Ebola virus entry assay, blue channel fluorescence; remark: listed apart in the source
[8] = Ebola virus entry assay, blue channel (ratio component)
[9] = Ebola virus entry reporter assay, green channel fluorescence
[10] = Ebola virus entry assay, green channel fluorescence

## CC/C(=C(\c1ccccc1)c1ccc(OCCN(C)C)cc1)c1ccccc1
[1]
  outcome: inactive
[2]
  AC50: 1.26 µM (active)
[3]
  AC50: 1.41 µM (active)
[4]
  AC50: 1.12 µM (active)
[5]
  AC50: 1.12 µM (active)
  outcome: inactive [Channel type: confirmation]
[6]
  AC50: 1.26 µM (active)

## N=C(N)c1ccc(OCCCCCOc2ccc(C(=N)N)cc2)cc1
[1]
  outcome: inactive
[2]
  outcome: inactive
[3]
  outcome: inactive
[4]
  outcome: inactive
[7]
  outcome: inactive
[5]
  outcome: inactive
[8]
  outcome: inactive
[6]
  outcome: inactive

## COc1cc2nc(N(C)CCCNC(=O)C3CCCO3)nc(N)c2cc1OC (stereo unspecified)
[1]
  outcome: inactive
[2]
  outcome: inactive
[3]
  AC50: 39.8 µM (active)
[4]
  outcome: inactive
[7]
  outcome: inactive
[5]
  AC50: 35.5 µM (active)
[9]
  outcome: inactive
[6]
  outcome: inactive

## Cc1nc2n(c(=O)c1CCN1CCC(c3noc4cc(F)ccc34)CC1)CCCC2
[1]
  outcome: inactive
[2]
  outcome: inactive
[3]
  outcome: inactive
[4]
  outcome: inactive
[7]
  outcome: inactive
[5]
  outcome: inactive
[8]
  outcome: inactive
[6]
  outcome: inactive

## CC(=O)Oc1ccccc1C(=O)Nc1ncc([N+](=O)[O-])s1
[1]
  outcome: inactive
[2]
  outcome: inactive
[3]
  outcome: inactive
[4]
  outcome: inactive
[10]
  outcome: inactive
[5]
  outcome: inactive
[6]
  outcome: inactive

## CC(=O)Oc1cc2c(s1)CCN(C(C(=O)C1CC1)c1ccccc1F)C2 (stereo unspecified)
[1]
  outcome: inactive
[2]
  outcome: inactive
[3]
  outcome: inactive
[4]
  outcome: inactive
[7]
  outcome: inactive
[5]
  outcome: inactive
[8]
  outcome: inactive
[6]
  outcome: inactive

## COc1ccc(C(CN(C)C)C2(O)CCCCC2)cc1 (stereo unspecified)
[1]
  outcome: inactive
[2]
  outcome: inactive
[3]
  AC50: 35.5 µM (active)
[4]
  outcome: inactive
[7]
  outcome: inactive
[5]
  AC50: 39.8 µM (active)
[9]
  outcome: inactive
[6]
  outcome: inactive

## CCc1ccc(CCOc2ccc(CC3SC(=O)NC3=O)cc2)nc1 (stereo unspecified)
[1]
  outcome: inactive
[2]
  outcome: inactive
[3]
  outcome: inactive
[4]
  outcome: inactive
[7]
  outcome: inactive
[5]
  outcome: inactive
[9]
  outcome: inactive
[6]
  outcome: inactive

## CC(C)c1nc(CN(C)C(=O)N[C@H](C(=O)N[C@@H](Cc2ccccc2)C[C@H](O)[C@H](Cc2ccccc2)NC(=O)OCc2cncs2)C(C)C)cs1
[1]
  outcome: inactive
[2]
  outcome: inactive
[3]
  outcome: inactive
[4]
  AC50: 22.4 µM (active)
[7]
  outcome: inactive
[5]
  AC50: 22.4 µM (active)
[8]
  outcome: inactive
[9]
  outcome: inactive
[6]
  outcome: inactive

## CC[C@]1(O)C[C@H]2CN(CCc3c([nH]c4ccccc34)[C@@](C(=O)OC)(c3cc4c(cc3OC)N(C=O)[C@H]3[C@@](O)(C(=O)OC)[C@H](OC(C)=O)[C@]5(CC)C=CCN6CC[C@]43[C@@H]65)C2)C1
[1]
  outcome: inactive
[2]
  outcome: inactive
[3]
  AC50: 0.282 µM (active)
[4]
  outcome: inactive
[5]
  outcome: inactive [Channel type: confirmation]
[8]
  outcome: inactive
[6]
  AC50: 0.112 µM (active)

## CCc1c2c(nc3ccc(OC(=O)N4CCC(N5CCCCC5)CC4)cc13)-c1cc3c(c(=O)n1C2)COC(=O)[C@]3(O)CC
[1]
  outcome: inactive
[2]
  outcome: inactive
[3]
  AC50: 20 µM (active)
[4]
  AC50: 28.2 µM (active)
[7]
  outcome: inactive
[5]
  AC50: 28.2 µM (active)
[6]
  outcome: inactive

## COCCCOc1cc(C[C@@H](C[C@H](N)[C@@H](O)C[C@H](C(=O)NCC(C)(C)C(N)=O)C(C)C)C(C)C)ccc1OC
[1]
  outcome: inactive
[2]
  outcome: inactive
[3]
  outcome: inactive
[4]
  outcome: inactive
[5]
  outcome: inactive
[8]
  outcome: inactive
[9]
  outcome: inactive
[6]
  outcome: inactive

## CO[C@H]1C=CO[C@@]2(C)Oc3c(C)c(O)c4c(O)c(c(/C=N/N5CCN(C)CC5)c(O)c4c3C2=O)NC(=O)/C(C)=C\C=C[C@H](C)[C@H](O)[C@@H](C)[C@@H](O)[C@@H](C)[C@H](OC(C)=O)[C@@H]1C
[1]
  outcome: inactive
[2]
  outcome: inactive
[3]
  outcome: inactive
[4]
  outcome: inactive
[7]
  outcome: inactive
[5]
  outcome: inactive
[8]
  outcome: inactive
[9]
  outcome: inactive
[6]
  outcome: inactive

## C[C@]12C/C(=C/O)C(=O)C[C@@H]1CC[C@@H]1[C@@H]2CC[C@@]2(C)[C@H]1CC[C@]2(C)O
[1]
  outcome: inactive
[2]
  outcome: inactive
[3]
  outcome: inactive
[4]
  AC50: 14.1 µM (active)
[7]
  outcome: inactive
[5]
  AC50: 14.1 µM (active)
[8]
  outcome: inactive
[9]
  outcome: inactive
[6]
  outcome: inactive

## C[C@@H](O)[C@H]1C(=O)N2C(C(=O)O)=C(S[C@@H]3CN[C@H](CNS(N)(=O)=O)C3)[C@H](C)[C@H]12
[1]
  outcome: inactive
[2]
  outcome: inactive
[3]
  outcome: inactive
[4]
  outcome: inactive
[5]
  AC50: 25.1 µM (active)
[8]
  outcome: inactive
[9]
  outcome: inactive
[6]
  outcome: inactive

## CN(C)c1ccc(O)c2c1C[C@H]1C[C@H]3[C@H](N(C)C)C(=O)C(C(N)=O)=C(O)[C@@]3(O)C(=O)C1=C2O
[1]
  outcome: inactive
[2]
  outcome: inactive
[3]
  outcome: inactive
[4]
  outcome: inactive
[7]
  outcome: inactive
[5]
  outcome: inactive
[8]
  outcome: inactive
[6]
  outcome: inactive

## O=C(c1ccc(OCCN2CCCCC2)cc1)c1c(-c2ccc(O)cc2)sc2cc(O)ccc12
[1]
  outcome: inactive
[2]
  AC50: 5.02 µM (active)
[3]
  AC50: 0.708 µM (active)
[4]
  outcome: inactive
[10]
  outcome: inactive
[6]
  AC50: 5.01 µM (active)

## CN(C)CCOC(C)(c1ccccc1)c1ccccn1 (stereo unspecified)
[1]
  outcome: inactive
[2]
  outcome: inactive
[3]
  AC50: 15.8 µM (active)
[4]
  AC50: 14.1 µM (active)
[10]
  outcome: inactive
[5]
  AC50: 14.1 µM (active)
[6]
  outcome: inactive

## CC#C[C@]1(O)CC[C@H]2[C@@H]3CCC4=CC(=O)CCC4=C3[C@@H](c3ccc(N(C)C)cc3)C[C@@]21C
[1]
  outcome: inactive
[2]
  outcome: inactive
[3]
  outcome: inactive
[4]
  outcome: inactive
[7]
  outcome: inactive
[5]
  outcome: inactive
[6]
  outcome: inactive

## CCOC(=O)Nc1ccc2c(c1)N(C(=O)CCN1CCOCC1)c1ccccc1S2
[1]
  outcome: inactive
[2]
  outcome: inactive
[3]
  outcome: inactive
[4]
  outcome: inactive
[7]
  outcome: inactive
[5]
  AC50: 39.8 µM (active)
[8]
  outcome: inactive
[6]
  outcome: inactive

## CC(C)C[C@H](NC(=O)[C@H](Cc1ccccc1)NC(=O)c1cnccn1)B(O)O
[1]
  outcome: inactive
[2]
  outcome: inactive
[3]
  AC50: 0.0794 µM (active)
[4]
  AC50: 1.26 µM (active)
[7]
  outcome: inactive
[5]
  AC50: 1.26 µM (active)
[9]
  outcome: inactive
[6]
  outcome: inactive

## CN(C)[C@@H]1C(=O)C(C(N)=O)=C(O)[C@@]2(O)C(=O)C3=C(O)c4c(O)ccc(Cl)c4[C@@H](O)[C@H]3C[C@@H]12
[1]
  outcome: inactive
[2]
  outcome: inactive
[3]
  outcome: inactive
[4]
  AC50: 28.2 µM (active)
[7]
  outcome: inactive
[5]
  AC50: 28.2 µM (active)
[8]
  outcome: inactive
[6]
  outcome: inactive

## CC[C@@]1(O)C(=O)OCc2c1cc1n(c2=O)Cc2cc3c(CN(C)C)c(O)ccc3nc2-1
[1]
  AC50: 7.94 µM (active)
[2]
  outcome: inactive
[3]
  outcome: inactive
[4]
  AC50: 7.94 µM (active)
[7]
  outcome: inactive
[5]
  AC50: 7.94 µM (active)
[8]
  outcome: inactive
[6]
  AC50: 5.62 µM (active)

## CCN(CCO)CCCC(C)Nc1ccnc2cc(Cl)ccc12 (stereo unspecified)
[1]
  outcome: inactive
[2]
  outcome: inactive
[3]
  AC50: 1.12 µM (active)
[4]
  AC50: 1.41 µM (active)
[10]
  outcome: inactive
[5]
  AC50: 1.41 µM (active)
[6]
  AC50: 1.26 µM (active)

## CCC(=O)O[C@H]1[C@H](O[C@@H]2[C@@H](C)[C@H](O[C@H]3C[C@@](C)(OC)[C@@H](O)[C@H](C)O3)[C@@H](C)C(=O)O[C@H](CC)[C@@](C)(O)[C@H](O)[C@@H](C)C(=O)[C@H](C)C[C@@]2(C)O)O[C@H](C)C[C@@H]1N(C)C
[1]
  outcome: inactive
[2]
  outcome: inactive
[3]
  AC50: 14.1 µM (active)
[4]
  AC50: 11.2 µM (active)
[5]
  AC50: 11.2 µM (active)
[6]
  outcome: inactive

## CN1CCc2cccc3c2[C@H]1Cc1ccc(O)c(O)c1-3
[1]
  outcome: inactive
[2]
  outcome: inactive
[3]
  AC50: 28.2 µM (active)
[4]
  AC50: 28.2 µM (active)
[5]
  AC50: 28.2 µM (active)
[9]
  outcome: inactive
[6]
  outcome: inactive

## O=C1c2cccc3c2[C@H](CCC3)CN1[C@@H]1CN2CCC1CC2
[1]
  outcome: inactive
[2]
  outcome: inactive
[3]
  AC50: 20 µM (active)
[4]
  AC50: 28.2 µM (active)
[5]
  AC50: 28.2 µM (active)
[9]
  outcome: inactive
[6]
  outcome: inactive
